Laboratory results from PubChem BioAssay (EPA / NIEHS).
Activity calls are given as the source filed them. How the source made its calls: active means hit-call score of the fitted dose curve at least 0.9, where 1 is the maximum; inactive means score below 0.9.

Assay: Tanguay_ZF_120hpf_BRN: Oregon State University Tanguay Lab 120 Hour Post-fertilization zebrafish Assay for Brain Region Malformation (AID 2284402)
Protocol: Tanguay_ZF_120hpf is a whole embryo, multiplexed endpoint assay using zebrafish larvae exposed for 120 hours post fertilization on a 96-well plate.Tanguay_ZF_120hpf_BRN is one of one assay component(s) measured or calculated from the Tanguay_ZF_120hpf assay. It is designed to make measurements of zebrafish development as detected with brightfield microscopy of developing zebrafish embryos.Data from the assay component Tanguay_ZF_120hpf_BRN was analyzed into 1 assay endpoints. This assay endpoint, Tanguay_ZF_120hpf_BRN, was analyzed in the positive analysis fitting direction relative to DMSO as the negative control and baseline of activity. Using a type of morphology reporter, gain-of-signal activity can be used to understand changes in developmentals as they relate to the whole embryo. To generalize the intended target to other relatable targets, this assay endpoint is annotated to the zebrafish development intended target family, where the subfamily is brain morphogenesis.
Zebrafish husbandry: Tropical 5D wild-type adult zebrafish were housed in at an approximate density of 1000 per 100 gallon tank at the Sinnhuber Aquatic Research Laboratory, Oregon State University, Corvallis, OR. Each tank was kept at standard laboratory conditions of 28C on a 14-h light/10-h dark photoperiod in fish water consisting of reverse osmosis water supplemented with a commercially available salt (Instant Ocean). Spawning funnels were placed into the tanks the night prior, and embryos were collected and staged. To increase bioavailability, the chorion was enzymatically removed using pronase (63.6mg/ml, >/= 3.5U/mg, Sigma-Aldrich: P5147) at 4 hours post fertilization (hpf) using a custom automated dechorionator.Chemical exposures: Six hpf dechorionated embryos were placed 1 embryo per well in a 96-well plate prefilled with 90 ul of EM using automated embryo placement systems (AEPS). Ten microliters of each row of dilution plate 2 was added to 2 exposure plates. The final DMSO concentration used was 0.64% (vol/vol). Thirty-two embryos were also exposed to 5uM trimethyltin chloride (positive control). Plates were sealed to prevent evaporation and foil covered to reduce light exposure and kept in a 28C incubator. Embryos were statically exposed until 120 hpf. At 24 hpf, embryos were assessed for photomotor response using a custom photomotor response analysis tool (PRAT) and for developmental toxicity endpoints (MO24: mortality at 24 hpf, DP: developmental progression, SM: spontaneous movement, and NC: notochord distortion). At 120 hpf, locomotor activity was measured using Viewpoint Zebralab and assessed for 13 endpoints. Zebrafish acquisition and analysis program (ZAAP), a custom program designed to inventory, acquire, and manage zebrafish data, was used to collect developmental endpoints as either present or absent (i.e., binary responses were recorded). If mortality occurred for an embryo (at either 24 or 120 hpf), the non-mortality endpoints were not measured.

Row | SMILES | outcome | AC50
1 | OCCCC(F)(F)C(F)(F)C(F)(F)C(F)(F)C(F)(F)C(F)(F)C(F)(F)C(F)(F)F | inactive | 
2 | O=C(F)C1(F)C(F)(F)C(F)(F)C(F)(F)C(F)(F)C1(F)F | inactive | 
3 | OCC(F)(F)C(F)(F)C(F)(F)C(F)(F)C(F)(F)C(F)(F)CO | inactive | 
4 | NC(=O)C(F)(F)C(F)(F)C(F)(F)C(F)(F)C(F)(F)C(F)(F)C(F)(F)F | inactive | 
5 | O=C(O)C(F)(F)C(F)(F)C(F)(F)OC(F)(F)F | inactive | 
6 | FC(F)(F)C(F)(F)C(F)(F)CC1CO1 (configuration not stated) | inactive | 
7 | NC(=O)C(F)(F)C(F)(F)C(F)(F)F | inactive | 
8 | OCC(F)(F)C(F)(F)C(F)(F)C(F)(F)C(F)(F)C(F)(F)C(F)(F)C(F)(F)CO | inactive | 
9 | FC(F)(F)C(F)(F)C(F)(F)C(F)(F)C(F)(F)C(F)(F)CC[Si](Cl)(Cl)Cl | inactive | 
10 | C=CC(=O)OCC(F)(F)C(F)(F)C(F)(F)C(F)(F)C(F)(F)C(F)(F)C(F)(F)C(F)F | inactive | 
11 | O=C(O)C(F)(F)C(F)(F)C(F)(F)OC(F)(C(F)(F)F)C(F)(F)F | inactive | 
12 | C=CC(=O)OCCC(F)(F)C(F)(F)C(F)(F)C(F)(F)F | inactive | 
13 | O=S(=O)(OCC(F)(F)F)C(F)(F)C(F)(F)C(F)(F)C(F)(F)F | inactive | 
14 | OCC(O)CC(F)(F)C(F)(F)C(F)(F)C(F)(F)C(F)(F)C(F)(F)C(F)(F)C(F)(F)F (configuration not stated) | inactive | 
15 | CNS(=O)(=O)C(F)(F)C(F)(F)C(F)(F)C(F)(F)C(F)(F)C(F)(F)C(F)(F)C(F)(F)F | inactive | 
16 | OCC(O)CC(F)(F)C(F)(F)C(F)(F)C(F)(F)F (configuration not stated) | inactive | 
17 | O=S(=O)(O)CCC(F)(F)C(F)(F)C(F)(F)C(F)(F)F | inactive | 
18 | CO[Si](C)(CCC(F)(F)C(F)(F)C(F)(F)C(F)(F)C(F)(F)C(F)(F)F)OC | inactive | 
19 | C[Si](Cl)(Cl)CCC(F)(F)C(F)(F)C(F)(F)C(F)(F)C(F)(F)C(F)(F)F | inactive | 

Row | SMILES | outcome | AC50
20 | O=S(=O)(O)CCC(F)(F)C(F)(F)C(F)(F)C(F)(F)C(F)(F)C(F)(F)C(F)(F)C(F)(F)F | inactive | 
21 | NC(=O)C(F)(F)C(F)(F)C(F)(F)C(F)F | inactive | 
22 | OC(O)C(F)(F)C(F)(F)F | inactive | 
23 | CCN(CCO)S(=O)(=O)C(F)(F)C(F)(F)C(F)(F)C(F)(F)C(F)(F)C(F)(F)C(F)(F)C(F)(F)F | inactive | 
24 | O=C(O)CCC(F)(F)C(F)(F)C(F)(F)C(F)(F)C(F)(F)C(F)(F)C(F)(F)F | inactive | 
25 | FC(F)(F)C(F)(F)C(F)(F)C(F)(F)C(F)(F)C(F)(F)C(F)(F)CCI | inactive | 
26 | CN(C(=O)C(F)(F)C(F)(F)C(F)(F)F)[Si](C)(C)C | inactive | 
27 | NC(=O)C(F)(F)C(F)(F)C(F)(F)C(F)(F)C(N)=O | inactive | 
28 | NC(O)(C(F)(F)F)C(F)(F)F | inactive | 
29 | C=CC(=O)OCC(F)(F)C(F)(F)C(F)(F)COC(=O)C=C |  | 4.29 µM (active)
30 | OCCCCC(F)(F)C(F)(F)C(F)(F)C(F)(F)F | inactive | 
31 | O=S(=O)(Cl)C(F)(F)C(F)(F)C(F)(F)C(F)(F)C(F)(F)C(F)(F)C(F)(F)C(F)(F)F | inactive | 
32 | O=C(O)CCC(F)(F)C(F)(F)C(F)(F)F | inactive | 
33 | NS(=O)(=O)C(F)(F)C(F)(F)C(F)(F)C(F)(F)C(F)(F)C(F)(F)F | inactive | 
34 | O=C(O)C(F)(F)C(F)(F)C(F)(F)C(=O)O | inactive | 
35 | OCC(F)(F)C(F)(F)C(F)(F)CO | inactive | 
36 | CCOC(=O)CC(=O)C(F)(F)C(F)(F)F | inactive | 
37 | COC(F)(C(F)F)C(F)(F)F (configuration not stated) | inactive | 
